# Measurements as given in the supplement of paper PMC7156485.
# Values joined by “and” are separate entries in the source; they are usually repeats but may differ in a detail not shown here. Identical values can stand only once. ± gives the standard deviation of the averaged measurements.
# How the values were obtained:
# Conditions in all cases: concentration: 10 µM; 24 h
# HCC1569 [1] = test: cell number relative to DMSO (% of DMSO); higher = more cells (less growth inhibition / toxicity)
# Outline: (§1)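 Using 384-well plates with 800 cells per well in RPMI plus 10% FBS, HCC1569 and TDF cells were exposed to compounds at 10 µM, in triplicate, for 24 h at 37 °C. Imaging of six fields per well at ×10 followed H1.0 and DAPI staining. The reported quantity, H1.0 nuclear intensity or cell number, is a median of replicates given as percent of the plate control, and HCC1569 values were smoothed for positional effects.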
# TDF [2] = test: as above
# Outline: as §1
# TDF [3] = test: H1.0 immunofluorescence intensity relative to DMSO (% of DMSO); higher = stronger H1.0 induction, active = 120 or more
# Outline: as §1
# HCC1569 [4] = test: H1.0 immunofluorescence intensity relative to DMSO (% of DMSO); higher = stronger H1.0 induction, active = 140 or more
# Outline: as §1
# 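Wherever H1.0 immunofluorescence intensity relative to DMSO is given: TDF is a line of transformed human dermal fibroblasts of mesenchymal origin.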
# 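Wherever cell number relative to DMSO is given: TDF denotes transformed human dermal fibroblasts of mesenchymal origin.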
smiles,measurement,setting,value
O=c1cc(-c2cccc3c2Sc2ccccc2S3)oc(N2CCOCC2)c1 [ATM Kinase Inhibitor],cell number,HCC1569 [1],89.5
same,cell number,TDF [2],109
same,H1.0 immunofluorescence intensity,TDF [3],98.4 (inactive)
same,H1.0 immunofluorescence intensity,HCC1569 [4],113 (inactive)
Nc1nc2ccc(Cl)cc2c2nc(-c3ccco3)nn12,cell number,HCC1569 [1],99.2
same,cell number,TDF [2],102
same,H1.0 immunofluorescence intensity,TDF [3],96 (inactive)
same,H1.0 immunofluorescence intensity,HCC1569 [4],118 (inactive)
COc1cc2c(cc1OC)C1C(=O)c3ccc4c(c3OC1CO2)C=CC(C)(C)O4 (stereo not given) [Degeulin],cell number,HCC1569 [1],72.6
same,cell number,TDF [2],76.5
same,H1.0 immunofluorescence intensity,TDF [3],106 (inactive)
same,H1.0 immunofluorescence intensity,HCC1569 [4],121 (inactive)
COc1cccc(-c2cc(=O)c3ccccc3o2)c1N,cell number,HCC1569 [1],99.7 and 100 and 98.4
same,cell number,TDF [2],105 and 103
same,H1.0 immunofluorescence intensity,TDF [3],85.6 (inactive) and 92.6 (inactive) and 87.8 (inactive)
same,H1.0 immunofluorescence intensity,HCC1569 [4],106 (inactive) and 104 (inactive)
CC(C)C(CO)Nc1nc(Nc2cc(N)cc(Cl)c2)c2ncn(C(C)C)c2n1 (stereo not given) [Aminopurvalanol A],cell number,HCC1569 [1],65.5
same,cell number,TDF [2],83.4
same,H1.0 immunofluorescence intensity,TDF [3],97.4 (inactive)
same,H1.0 immunofluorescence intensity,HCC1569 [4],145 (active)
COC1(NC(=O)CSCC#N)C(=O)N2C(C(=O)[O-])=C(CSc3nnnn3C)CSC21.[Na+] (stereo not given) [Cefmetazole sodium],cell number,HCC1569 [1],101
same,cell number,TDF [2],110
same,H1.0 immunofluorescence intensity,TDF [3],91.2 (inactive)
same,H1.0 immunofluorescence intensity,HCC1569 [4],89.6 (inactive)
CC(=O)OC1CC2(C)C(CC(O)C3C4(C)CCC(O)C(C)C4CCC32C)C1=C(CCC=C(C)C)C(=O)[O-].[Na+] (stereo not given) [Fusidic acid sodium],cell number,HCC1569 [1],105
same,cell number,TDF [2],113
same,H1.0 immunofluorescence intensity,TDF [3],89.5 (inactive)
same,H1.0 immunofluorescence intensity,HCC1569 [4],83.5 (inactive)
"COc1cc(SC)ccc1C(=O)N1CCC(Cc2ccccc2)CC1 [p38 MAP Kinase Inhibitor VI, JX401]",cell number,HCC1569 [1],104
same,cell number,TDF [2],101
same,H1.0 immunofluorescence intensity,TDF [3],96.9 (inactive)
same,H1.0 immunofluorescence intensity,HCC1569 [4],117 (inactive)
Cc1ccc(Nc2nccc(N(C)c3ccc4c(C)n(C)nc4c3)n2)cc1S(N)(=O)=O [Pazopanib],cell number,HCC1569 [1],74.3
same,cell number,TDF [2],100
same,H1.0 immunofluorescence intensity,TDF [3],94.6 (inactive)
same,H1.0 immunofluorescence intensity,HCC1569 [4],156 (active)
Cn1sc(=O)n(Cc2ccccc2)c1=O [GSK-3b Inhibitor I],cell number,HCC1569 [1],98.9
same,cell number,TDF [2],102
same,H1.0 immunofluorescence intensity,TDF [3],98.3 (inactive)
same,H1.0 immunofluorescence intensity,HCC1569 [4],134 (inactive)
Cc1ccc(C)c(OCCCC(C)(C)C(=O)O)c1 [Gemfibrozil],cell number,HCC1569 [1],103
same,cell number,TDF [2],99.1
same,H1.0 immunofluorescence intensity,TDF [3],91.8 (inactive)
same,H1.0 immunofluorescence intensity,HCC1569 [4],115 (inactive)
"Cn1c(=O)[nH]c2ncn(C)c2c1=O [1,7-Dimethylxanthine]",cell number,HCC1569 [1],102
same,cell number,TDF [2],98.9
same,H1.0 immunofluorescence intensity,TDF [3],88 (inactive)
same,H1.0 immunofluorescence intensity,HCC1569 [4],85.7 (inactive)
CC(C)NCC(O)c1cc(O)cc(O)c1.CC(C)NCC(O)c1cc(O)cc(O)c1.O=S(=O)(O)O (stereo not given) [Metaproterenol hemisulfate],cell number,HCC1569 [1],102
same,cell number,TDF [2],106
same,H1.0 immunofluorescence intensity,TDF [3],92.1 (inactive)
same,H1.0 immunofluorescence intensity,HCC1569 [4],93.4 (inactive)
COc1cc(NS(C)(=O)=O)ccc1Nc1c2ccccc2nc2ccccc12.Cl [Amsacrine hydrochloride],cell number,HCC1569 [1],67.8
same,cell number,TDF [2],32.3
same,H1.0 immunofluorescence intensity,TDF [3],152 (active)
same,H1.0 immunofluorescence intensity,HCC1569 [4],113 (inactive)
CN(C)CCOc1ccc(-c2nc(=c3ccc4c(c3)CCC=4N=O)c(=C3C=CNC=C3)[nH]2)cc1,cell number,HCC1569 [1],88.6
same,cell number,TDF [2],49
same,H1.0 immunofluorescence intensity,TDF [3],117 (inactive)
same,H1.0 immunofluorescence intensity,HCC1569 [4],132 (inactive)
"CC=Cc1ccc(OC)cc1 [Anethole, trans-]",cell number,HCC1569 [1],96.1
same,cell number,TDF [2],81.4
same,H1.0 immunofluorescence intensity,TDF [3],107 (inactive)
same,H1.0 immunofluorescence intensity,HCC1569 [4],105 (inactive)
CCCCCCCCC=CCCCCCCCCCC(=O)O [11(Z)-Eicosenoic acid],cell number,HCC1569 [1],105
same,cell number,TDF [2],105
same,H1.0 immunofluorescence intensity,TDF [3],98.9 (inactive)
same,H1.0 immunofluorescence intensity,HCC1569 [4],101 (inactive)
CC1CC2OC2C=CC=CC(=O)Cc2c(Cl)c(O)cc(O)c2C(=O)O1 (stereo not given) [Radicicol],cell number,HCC1569 [1],66.2
same,cell number,TDF [2],15.9
same,H1.0 immunofluorescence intensity,TDF [3],133 (active)
same,H1.0 immunofluorescence intensity,HCC1569 [4],121 (inactive)
c1ccc2c(CC3=NCCN3)cccc2c1 [Naphazoline],cell number,HCC1569 [1],99.4
same,cell number,TDF [2],102
same,H1.0 immunofluorescence intensity,TDF [3],98 (inactive)
same,H1.0 immunofluorescence intensity,HCC1569 [4],113 (inactive)
COc1cc(C=CC(=O)c2ccc(O)cc2O)ccc1O [Homobutein],cell number,HCC1569 [1],95.5
same,cell number,TDF [2],101
same,H1.0 immunofluorescence intensity,TDF [3],92 (inactive)
same,H1.0 immunofluorescence intensity,HCC1569 [4],100 (inactive)
Cc1ccc(C(=O)Nc2ccc(S(=O)(=O)[O-])c3cc(S(=O)(=O)[O-])cc(S(=O)(=O)[O-])c23)cc1NC(=O)c1cccc(NC(=O)Nc2cccc(C(=O)Nc3cc(C(=O)Nc4ccc(S(=O)(=O)[O-])c5cc(S(=O)(=O)[O-])cc(S(=O)(=O)[O-])c45)ccc3C)c2)c1.[Na+].[Na+].[Na+].[Na+].[Na+].[Na+] [Suramin hexasodium],cell number,HCC1569 [1],101
same,cell number,TDF [2],101
same,H1.0 immunofluorescence intensity,TDF [3],98.5 (inactive)
same,H1.0 immunofluorescence intensity,HCC1569 [4],102 (inactive)
COC12C(COC(N)=O)C3=C(C(=O)C(C)=C(N)C3=O)N1CC1NC12 (stereo not given) [Mitomycin C],cell number,HCC1569 [1],73.2 ± 6
same,cell number,TDF [2],47.6 ± 1.8
same,H1.0 immunofluorescence intensity,TDF [3],105 (inactive)
same,H1.0 immunofluorescence intensity,HCC1569 [4],96.2 (inactive)
CC1(C)CCC(NC(=O)C(N)CCC(=O)O)CC1 (stereo not given),cell number,HCC1569 [1],103
same,cell number,TDF [2],111
same,H1.0 immunofluorescence intensity,TDF [3],85.3 (inactive)
same,H1.0 immunofluorescence intensity,HCC1569 [4],91.7 (inactive)
CC(C)NNC(=O)c1ccncc1 [Iproniazid],cell number,HCC1569 [1],104
same,cell number,TDF [2],103
same,H1.0 immunofluorescence intensity,TDF [3],100 (inactive)
same,H1.0 immunofluorescence intensity,HCC1569 [4],112 (inactive)
CC1(C)CCC(C)(C)c2cc(C(=O)Nc3ccc(C(=O)O)cc3)ccc21,cell number,HCC1569 [1],101
same,cell number,TDF [2],104
same,H1.0 immunofluorescence intensity,TDF [3],91.8 (inactive)
same,H1.0 immunofluorescence intensity,HCC1569 [4],109 (inactive)
